Compounds without any hit were thinned out: in the full panel of roughly 83,000, 20% have a hit.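 Testing used 96-well plates and a 48-hour single-concentration exposure. Example: -40 means 40% of the starting cells died.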 Unmarked numbers belong to inactive results. The source made the active and inactive calls. Rule for the calls: active = growth percent below 10; inactive = the rest.
What was measured:
Test in all cases: NCI-60 one-dose screen, 48 h (100 = growth as untreated, 0 = no growth, -100 = all killed)
Conditions in all cases: 10 µM unless noted
NCI-H23 lung = tested on: NCI-H23 lung
NCI-H226 lung = tested on: NCI-H226 lung
NCI-H322M lung = tested on: NCI-H322M lung
HOP-62 NSCLC = tested on: HOP-62 NSCLC
NCI-H460 lung = tested on: NCI-H460 lung
HOP-92 NSCLC = tested on: HOP-92 NSCLC
NCI-H522 lung = tested on: NCI-H522 lung
A549/ATCC NSCLC = tested on: A549/ATCC NSCLC
786-0 renal = tested on: 786-0 renal
COLO 205 colon = tested on: COLO 205 colon
DU-145 prostate = tested on: DU-145 prostate
K-562 leukemia = tested on: K-562 leukemia
MALME-3M melanoma = tested on: MALME-3M melanoma
MDA-MB-231 breast = tested on: MDA-MB-231 breast
RXF 393 renal = tested on: RXF 393 renal
SF-268 CNS = tested on: SF-268 CNS
SF-295 CNS = tested on: SF-295 CNS
SF-539 CNS = tested on: SF-539 CNS
UACC-257 melanoma = tested on: UACC-257 melanoma
M14 melanoma = tested on: M14 melanoma

Structure (SMILES)	growth (NCI-H23 lung)	growth (NCI-H226 lung)	growth (NCI-H322M lung)	growth (HOP-62 NSCLC)	growth (NCI-H460 lung)	growth (HOP-92 NSCLC)	growth (NCI-H522 lung)	growth (A549/ATCC NSCLC)	growth (786-0 renal)	growth (COLO 205 colon)	growth (DU-145 prostate)	growth (K-562 leukemia)	growth (MALME-3M melanoma)	growth (MDA-MB-231 breast)	growth (RXF 393 renal)	growth (SF-268 CNS)	growth (SF-295 CNS)	growth (SF-539 CNS)	growth (UACC-257 melanoma)	growth (M14 melanoma)
CC[C@H](C)[C@H](NC(=O)c1cccn1C)C(=O)N(C)[C@H](C[C@@H](OC(C)=O)c1nc(C(=O)N[C@@H](Cc2ccccc2)C[C@H](C)C(=O)OC)cs1)C(C)C	22.8%	7.57% (active)	37.6%	10.1%	6.58% (active)	22.4%	-19.3% (active)	14.4%	12.7%	-69.7% (active)	5.31% (active)	6.81% (active)	73.6%	-13.7% (active)	3.6% (active)	19.1%	7.85% (active)	-12.7% (active)	51.8%	-0.428% (active)
O=[N+]([O-])c1cc([N+](=O)[O-])c(Cl)cc1Cl	-56.4% (active)	-59% (active)	40.6%	-73.9% (active)	-45.8% (active)	-80.1% (active)	-69.6% (active)	39.9%	-67.8% (active)	-75.7% (active)	-85.3% (active)	-9.49% (active)	-68.4% (active)	-86.5% (active)	-90.6% (active)	-80.2% (active)	-70.4% (active)	-83.2% (active)	-68.9% (active)	-96.8% (active)
CN1C(=O)C(=Cc2cn(Cc3ccccc3)c3ccccc23)C(=O)N(C)C1=O	80.4%	-71% (active)	72.3%	73.6%	0.11% (active)	65.1%	92.6%	81.7%	93.9%	1.43% (active)	103%	51.1%	91.3%	75.5%	56.9%	95.4%	34.7%	86.2%	27.9%	92.6%
Clc1ccc(CO/N=C(\Cn2ccnc2)c2ccc(Cl)cc2Cl)c(Cl)c1	-16.5% (active)	-8.01% (active)	21.6%	107%	-32.5% (active)	-31.9% (active)	-45.2% (active)	7.85% (active)	-45.3% (active)	105%	21%	1.68% (active)	-50.8% (active)	-11.5% (active)	-59.8% (active)	11.6%	-13.3% (active)	-55.1% (active)	6.73% (active)	-17.4% (active)
C[C@@]1(CCCCCCCCCc2ccc(O)cc2)C[C@]2(C)OC(=O)C[C@@H]2OO1	99.4%	102%	105%	104%	108%	82.7%	90%	99.4%	80.2%	124%	130%	70%	105%	105%	120%	123%	91.9%	139%	102%	99.8%
O=C1C(N2CC2)=C(N2CC2)C(=O)C(N2CC2)=C1N1CC1	-70% (active)	-63.6% (active)	3.77% (active)	-17% (active)	-30.9% (active)	41.4%	-53.3% (active)	6.45% (active)	-76.2% (active)	-100% (active)	-15.5% (active)	29.2%	-67.5% (active)	93.3%	-73.4% (active)	19.9%	-17.9% (active)	-67.1% (active)	-44.1% (active)	-82.4% (active)
C[C@@H]1C[C@@]2(C)[C@@H](CC[C@@H]3[C@@H]2CC[C@]2(C)C(=O)CC[C@@H]32)CC1=O	104%	102%	96.1%	78.9%	108%	71.7%	91.9%	82.7%	93.2%	99.5%	108%	93.1%	118%	103%	49.7%	102%	90.7%	95%	113%	96.9%
CCn1c2ccccc2c2cc(C(=O)c3ccc(C)c4ccccc34)ccc21	5.37% (active)	32.8%	28.1%	9.22% (active)	10.6%	40.6%	0.105% (active)	6.07% (active)	17.6%	-16.3% (active)	17.9%	4.51% (active)	74.4%	26.4%	15%	19.8%	11.6%	-5.79% (active)	36.9%	2.37% (active)
C=CC12CCN(CC1)C(C(O)c1ccnc3ccc(OC)cc13)C2 (stereo not given)	100%	89.3%	93.2%	97.5%	89%	75.2%	89%	76.1%	79%	-91.5% (active)	107%	17.6%	26.2%	51.2%	45.9%	83.7%	72.3%	89.8%	52.4%	72.3%
O=C1NC(=O)C(=Cc2cccn2CCCCCn2c3ccccc3c(=O)c3ccccc32)C(=O)N1	96.3%	99.1%	98.3%	102%	108%	90.4%	90.5%	100%	99%	114%	113%	89.1%	119%	116%	110%	102%	99.4%	102%	104%	102%
CN(C)CC(C(=O)Cc1ccccc1)c1ccccc1 (stereo not given)	83.6%	125%	102%	106%	102%	86.3%	-81.3% (active)	97.5%	9.78% (active)	5.72% (active)	-10.7% (active)	47.2%	37.5%	106%	6.5% (active)	30.6%	113%	5.03% (active)	5.79% (active)	36%
CC[S][Hg][Cl]	102%	113%	101%	119%	110%	113%	-46.7% (active)	98.8%	109%	124%	103%	75.4%	118%	114%	124%	103%	112%	105%	97.3%	106%
C[C@]12CC[C@H]3[C@@H](CC4SC(N)=NC45C/C(=N/NC(N)=O)CC[C@]35C)[C@@H]1CCC2=O (stereo not given in full)	-44.3% (active)	108%	52.4%	75.5%	-38.7% (active)	46.6%	-18.6% (active)	0.923% (active)	-9.65% (active)	35%	31.1%	-38.5% (active)	3.07% (active)	35.2%	7.08% (active)	-6.41% (active)	45.7%	87.2%	105%	-51.1% (active)
CCCCNC(c1ccc(Cl)cc1)C(O)c1ccc(Cl)cc1 (stereo not given)	38.5%	65.7%	51.4%	40.6%	7.67% (active)	-5.31% (active)	35.2%	63.5%	50%	-71.4% (active)	37.2%	0.937% (active)	39.7%	5.73% (active)	58.4%	55.9%	41.3%	68.3%	86%	25.7%
CC12CCC3C(CCC4=CC(=O)CCC43CF)C1CCC2=O (stereo not given)	106%	111%	102%	124%	109%	114%	87.3%	99.3%	106%	135%	116%	93.5%	94.2%	118%	67.7%	110%	106%	106%	97%	103%
